Most compounds without a hit are left out; they make up all but 14% or so of the library.
USP30 block: inhibitors of human USP30 deubiquitinase. inhibition, % at 25 µM. Q70CQ3. purified USP30, Ub-rhodamine cleavage fluorescence. AID 1645860. actives 5.3% (n = 47,000)
USP8 inh: inhibitors of human USP8 deubiquitinase; AID 1645853; inhibition, % at 20 µM; purified USP8, Ub-rhodamine cleavage fluorescence, 30 min; actives 4.2% (n = 47,000)
USP28 inh: inhibitors of human USP28 deubiquitinase; Q96RU2; actives 3% (n = 47,000); purified USP28, Ub-rhodamine cleavage fluorescence, 30 min; AID 1645857; inhibition, % at 25 µM
USP10 inh: inhibitors of human USP10 deubiquitinase; Q14694; purified USP10, Ub-rhodamine fluorescence, 60 min; inhibition, % at 20 µM; actives 1.1% (n = 47,000); AID 1645856
USP17 inh: inhibitors of human USP17 deubiquitinase | A8MUK1 | purified USP17, Ub-rhodamine cleavage fluorescence, 3 h | inhibition, % at 50 µM | actives 6.5% (n = 47,000) | AID 1645855
Large screens that a line does not name were inactive. No stated cut-off is given here; in the data, active means inhibition above about 30%; inactive means the rest.

CCOc1ccc(NC(=O)Cn2c(=O)n(CCCCCC(=O)NCc3ccc(F)cc3)c(=O)c3sccc32)cc1	USP30 block 49, USP8 inh 69, USP10 inh 51, USP17 inh 43
O=C(CN(CC(=O)NCc1ccccc1Cl)c1nc2ccccc2s1)NCc1ccccc1Cl	USP8 inh 69.2, USP10 inh 36.4
O=C(c1ccc(Cl)cc1)N1CCC2(CC1)NC(=O)N(CCOc1ccccc1)C2=O	none
O=C(Cn1c(=O)n(Cc2ccc3c(c2)OCO3)c(=O)c2ccccc21)NCC1CCCO1 (configuration not stated)	none
COc1ccc(C(C)=O)cc1CC(C(=O)Nc1ccc2c(c1)OCO2)C(=O)c1ccccc1 (configuration not stated)	none
COc1ccc(Cl)cc1NC(=O)Cn1c(=O)cc(C)c2c(C)nn(-c3ccccc3)c21	USP17 inh 56.1
O=C(Cn1c(=O)n(Cc2ccncc2)c(=O)c2ncccc21)Nc1ccccc1	none
O=C(O)c1ccccc1Cc1nc2scc(-c3ccccc3)c2c(=O)[nH]1	USP8 inh 31
Cc1nc2ncccc2c(=O)n1-c1ccc(NC(=O)c2ccc(F)cc2F)cc1	USP30 block 34
COc1ccccc1CNC(=O)CCN1C(=O)c2cccnc2Sc2ccccc21	none
Cc1nn(-c2ccccc2)c(C)c1C(=O)OCC(=O)Nc1cccc(C#N)c1	USP28 inh 66
O=C(/C=C\c1ccccc1)Nc1c2c(nn1-c1ccc(Cl)cc1)CS(=O)(=O)C2	none
COc1cccc(CNC(=O)c2ccc(Cn3cncn3)cc2)c1	none
Cc1cccc(NC(=O)c2ccc3noc(-c4ccc(F)cc4)c3c2)c1	none
CC1(C(=O)NC2CCCC2)Cn2c(nc3ccccc32)C(=O)N1CCc1ccccc1 (configuration not stated)	USP30 block 36
CC(C)(C)OC(=O)N1CCC[C@H]1C(=O)N1CCC(C(=O)N[C@@H](CC(N)=O)C(=O)O)(c2ccccc2)CC1	USP30 block 32
Cc1ccc(N2C(=O)c3cccnc3C2Nc2cccc(C(F)(F)F)c2)cc1 (configuration not stated)	none
CCc1ccc(C(C(=O)NC2CCCC2)N(Cc2ccc(OC)cc2)C(=O)c2ccco2)cc1 (configuration not stated)	none
c1ccc(COc2ncnc3scc(-c4ccccc4)c23)cc1	USP28 inh 33.9
Cc1ccc(C2=NCCNC3=C2C(c2ccccc2F)N(c2ccccc2)C3=O)cc1 (configuration not stated)	USP30 block 36
CC1=C(C(=O)Nc2ccccc2)C(c2cccnc2)n2c(nc3ccccc32)N1 (configuration not stated)	USP17 inh 45
CNc1nccnc1C1CN(C(=O)c2ccc3c(c2)CCC3)CCO1 (configuration not stated)	none
O=C(NCc1csc(-c2ccccc2)n1)c1ccccc1F	none
O=C(Nc1ccc(F)cc1)c1cc2ccccc2[nH]c1=O	none (no result: USP30 block, USP28 inh)
O=S(=O)(Nc1ccc2c(c1)OCCO2)c1ccc(-c2ccon2)s1	none
Cc1cc2nc(/C=C/c3ccccc3)n(Cc3cccc(F)c3)c2cc1C	USP28 inh 50.9
CC(CCc1ccccc1)NC(=O)COc1ccccc1-c1nnc(-c2ccccc2)o1 (configuration not stated)	USP30 block 41.1, USP17 inh 31.2
CN1C(=O)CCc2cc(NC(=O)c3cc4ccccc4[nH]3)ccc21	USP17 inh 33
Cc1nc(N2CCC(C(=O)NC(C)C)CC2)c2c(C)scc2n1	none
COc1cccc(-n2cnc3cc(C(=O)NCCc4ccccc4)ccc3c2=O)c1	USP8 inh 54
O=C1OCC2=C1C(c1ccc3c(c1)OCO3)CC(=O)N2c1cccc(F)c1 (configuration not stated)	none
O=C1CCCC[C@]2(CN(Cc3ccccc3OCc3cccnc3)C[C@H]2c2cccnc2)N1	none
COc1ccccc1CN(C(=O)c1cnccn1)C(C(=O)NC1CCCCC1)c1ccc(C(C)C)cc1 (configuration not stated)	none
CC(C)(C)c1ccc(C(=O)Nc2ccc(Cn3cncn3)cc2)cc1	USP28 inh 56
Fc1ccc(-c2cnc(N3CCOCC3)nc2)cc1	none
Cc1cc(C(=O)N2CCOCC2)c(C)n1-c1ccc(O)cc1	USP8 inh 94, USP17 inh 86
O=C(NC(Cc1ccccc1)c1nc2ccccc2[nH]1)c1cc(=O)[nH]c2ccccc12 (configuration not stated)	USP30 block 56.2, USP17 inh 60.9
O=S(Cc1cc(N2CCOCC2)nc(-c2ccccc2)n1)c1ccc(Cl)cc1 (configuration not stated)	none
CCCc1cc(=O)n2[nH]c(-c3ccccc3)cc2n1	none
Cc1ccc2c(c1)-c1onc(C(=O)NCCc3c[nH]c4ccccc34)c1CO2	USP17 inh 33
CCN1C(=O)c2cccnc2Sc2cc(NC(=O)CCc3ccccc3OC)ccc21	none
Cc1ccc(Cl)cc1NC(=O)Cn1c(=O)n(CCC(=O)NC2CCCC2)c(=O)c2ccccc21	USP30 block 41
COc1cc2c(=O)n(CC3CCCO3)c(=O)n(CC(=O)Nc3ccc4c(c3)OCCO4)c2cc1OC (configuration not stated)	USP30 block 38, USP17 inh 49
CCOC(=O)c1c(N)n(CC(C)NC(=O)C2CC2)c2nc3ccccc3nc12 (configuration not stated)	USP17 inh 30
O=C(c1ccnnc1)N1CCCCC1c1ncc(Cc2cccc(F)c2)o1 (configuration not stated)	none
Cc1noc(C)c1CC(=O)N1CCCCC1c1cc(=O)n2ccnc2[nH]1 (configuration not stated)	none
CC(C)CC(=O)N1CCCC(c2nn(CCOc3ccccc3)c3nccnc23)C1 (configuration not stated)	none
O=c1[nH]c2cc3c(cc2c(=O)n1Cc1nc(-c2ccc(F)cc2)no1)OCO3	none
COc1ccc(-c2cnn(-c3ccc(NC(=O)Nc4cccc(C(F)(F)F)c4)cc3)c2)cc1	USP8 inh 31 (no result: USP17 inh)
O=C1CCCC[C@H]2[C@@H](C[C@@H](c3ccccc3F)N2C(=O)c2ccn[nH]2)N1	none
COc1ccc(-c2cc3c(=O)n(CC(=O)NCCN4CCCC4)ncn3n2)cc1	USP30 block 34, USP17 inh 43
COc1cccc(C(=O)N[C@@H]2C[C@@H](Oc3cccc(F)c3)[C@H](O)[C@H]2O)c1	none
Cc1ccc(C(=O)NCC2COCCO2)cc1NC(=O)c1nsc2ccccc12 (configuration not stated)	none
CCOc1ccccc1Nc1nc2ccccc2n2cnnc12	USP17 inh 38.6
COc1ccc2c(c1)nc(-c1ccccc1OC)n2C1CCN(C(C)=O)CC1	none
CCn1c(COc2cccc(C(F)(F)F)c2)nnc1SCc1ccc(Cl)cc1	USP30 block 58, USP28 inh 59, USP17 inh 36
O=C(COc1cccc(F)c1)Nc1ccc(S(=O)(=O)NC2CC2)cc1	none
COC(=O)c1ccc(Nc2cc(C)nc3cc(C(F)(F)F)ccc23)cc1	USP30 block 65.6, USP8 inh 35.0, USP17 inh 63.6
CC(C)c1noc(CN2CCC(C3CCCCCN3C(=O)c3ccccc3)CC2)n1 (configuration not stated)	none
COc1ccccc1CNC(=O)C1c2ccccc2CC(=O)N1C(C)C (configuration not stated)	none
